Active and inactive are the calls of the source.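 How the source made its calls: active means inhibition at or above 50% relative to wild type and mutant plate controls; inactive means inhibition below 50%.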

The assay is described as follows: inhibitors of Chlamydomonas gravitaxis, primary screen, whole organism, Chlamydomonas reinhardtii, WT vs cilia-less mutant, absorbance, 96-well (AID 463189).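 Further: 0% = wild type cc124 cells in DMSO and 100% = ciliumless bld1 mutant cells.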 Particulars: OD600 absorbance, 2 days, at 10 µM, hits give high values.
`CNCCc1c[nH]c2ccc(O)cc12`: the inhibition (commonly the relative decrease from the control value, in per cent) is 8.6% (inactive).

As for `CN1CCN(c2ccc3ccccc3n2)CC1`, the inhibition was 23.3% (inactive).

Regarding `CCCCCCCCCCCCCC(=O)O[C@@H]1[C@@H](C)[C@@]2(O)[C@@H](C=C(CO)C[C@@]3(O)C(=O)C(C)=C[C@@H]23)C2C(C)(C)[C@@]21OC(C)=O` (stereo partly drawn), the inhibition is -13.4% (inactive).

`c1ccc2cc(CC3=NCCN3)ccc2c1`: the inhibition was 1.93% (inactive).

Take `COC(=O)N1CCN(C(=O)Cc2ccc(Cl)c(Cl)c2)C(CN2CCCC2)C1` (stereo not drawn): the inhibition is -0.837% (inactive).

As for `CCCCCCCCC(=O)NCc1ccc(O)c(OC)c1`, the inhibition was 12.3% (inactive).

Take `CCCN(CCC)[C@@H]1CCc2ccc(O)cc2C1`: the inhibition was -3.45% (inactive).

For `CC(C)NC(C)Cc1ccc(I)cc1` (stereo not drawn), the inhibition was 22.2% (inactive).

Regarding `N[C@@H](CCl)C(=O)O`, the inhibition was 3.95% (inactive).

In the case of `CC(C)NP(=O)(NC(C)C)OP(=O)(NC(C)C)NC(C)C`, the inhibition was 5.29% (inactive).

Regarding `CN[C@@H](C)[C@H](O)c1ccccc1`, the inhibition is -4.11% (inactive).

Regarding `CC(=O)[C@H]1CCC2C3CC[C@H]4C[C@H](O)CC[C@]4(C)C3CC[C@@]21C` (stereo partly drawn), the inhibition is 0.863% (inactive).

`CCc1c(C(=O)OC)ncc2[nH]c3cc(OC)c(OC)cc3c12`: the inhibition is 1.73% (inactive).

As for `CCNC(=O)[C@H]1O[C@@H](n2cnc3c(N)ncnc32)C(O)[C@H]1O` (stereo partly drawn), the inhibition is -1.46% (inactive).

Consider `Oc1cc2c(cc1O)[C@H]1c3ccccc3CN[C@@H]1CC2`, for which the inhibition is -2.75% (inactive).

Consider `O=P1(N(CCCl)CCCl)NCCCO1` (stereo not drawn), for which the inhibition was -0.869% (inactive).

Regarding `CN1CC[C@@]2(C)c3cc(O)ccc3N(C)C12` (stereo partly drawn), the inhibition is -1.8% (inactive).

On to `NC(=O)CN1CC(O)CC1=O` (stereo not drawn), for which the inhibition was 9.01% (inactive).

With `NC(=O)c1ccc(OCC(O)CN2CC=C(c3ccc(F)cc3)CC2)cc1` (stereo not drawn), the inhibition is -9.43% (inactive).

Take `CN[C@@H]1C[C@@H](c2ccc(Cl)c(Cl)c2)c2ccccc21`: the inhibition is 129% (active).

As to `COc1ccc2c(c1O)-c1cccc3c1[C@@H](C2)N(C)CC3`, the inhibition is 6.42% (inactive).

Take `N[C@H](CCCCCP(=O)(O)O)C(=O)O`: the inhibition was -8.7% (inactive).

As for `CCN(CC)C(=O)N[C@@H]1C=C2c3cccc4[nH]cc(c34)C[C@H]2N(C)C1`, the inhibition is 9.57% (inactive).

Take `S=C(NC1CCCCC1)N1CCC(c2cnc[nH]2)CC1`: the inhibition was 12.6% (inactive).

Regarding `NC(=O)CN1CCCC1=O`, the inhibition was -12.5% (inactive).

Regarding `OCc1cnc[nH]1`, the inhibition is 3.19% (inactive).

For `C[C@]12CC[C@H](OS(=O)(=O)O)CC1=CC[C@@H]1[C@@H]2CC[C@]2(C)C(=O)CC[C@@H]12`, the inhibition is 6.73% (inactive).

Take `C#CCOC(=O)C1=CCCN(C)C1`: the inhibition was 6.87% (inactive).

In the case of `CN1CCC(c2c[nH]c3ccc(O)cc23)CC1`, the inhibition is 4.07% (inactive).

For the molecule `CC(Cc1ccc(OCC(=O)O)cc1)NCC(O)c1cccc(Cl)c1` (stereo not drawn), the inhibition is 1% (inactive).

Regarding `NC(Cn1oc(=O)[nH]c1=O)C(=O)O` (stereo not drawn), the inhibition is -0.927% (inactive).

Regarding `N#CC(C#N)=Cc1cc(O)c(O)c(O)c1`, the inhibition was 7.39% (inactive).

In the case of `CN1CCC23CCCC[C@H]2C1Cc1ccc(O)cc13` (stereo partly drawn), the inhibition is -3.02% (inactive).

As to `CCCn1c(C)c(C(=O)c2ccc3ccccc3c2)c2ccccc21`, the inhibition is 18.5% (inactive).

With `CCCN(CCC)C1Cc2cc(OC)c(OC)cc2C1`, the inhibition is -11.6% (inactive).

In the case of `CCCN(CCC)C1CCc2cccc(O)c2C1` (stereo not drawn), the inhibition is 1.17% (inactive).

As to `CC1Cc2cc3c(cc2C(c2ccc(N)cc2)=NN1)OCO3` (stereo not drawn), the inhibition is 0.595% (inactive).

In the case of `COC(=O)c1cc2c(cn1)[nH]c1ccccc12`, the inhibition is 2.96% (inactive).

The values are drawn from PubChem BioAssay.
